From PubChem BioAssay
Vc quorum ag: induces V. cholerae light production without autoinducers | 350,000 tested, 0.16% active | activation, % at 18.7 µM | V. cholerae BH1578 lux reporter, luminescence, 6 h; in the data active = activation mostly above about 9.7%, no sharp cut-off
MazEF act: increases E. coli MazEF RNase cleavage of RNA; P0AE70; FAM/BHQ RNA-DNA oligo cleavage fluorescence, 5 h; activation, % at 20 µM; 350,000 tested, 0.32% active; AID 504720; in the data active = activation above about 50%
Target sequence (P0AE70 whole entry, looked up): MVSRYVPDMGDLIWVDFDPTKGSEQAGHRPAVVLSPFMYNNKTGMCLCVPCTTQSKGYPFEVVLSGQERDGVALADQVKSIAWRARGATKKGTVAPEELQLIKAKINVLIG
Yp Topo-I inh: blocks Yersinia pestis topoisomerase I activity. 360,000 tested, 0.064% active. activity, % at 10 µM. Y. pestis Topo-I cleavage product accumulation, plate reader; in the data active = activity above about 50%, passing the limit was not always enough
CCHF vOTU inh-1: blocks the CCHF virus ovarian tumor domain protease; inhibition, % at 11.5 µM; 370,000 tested, 0.55% active; CCHFV vOTU protease, Pep-AMC fluorescence
DUSP3 inh: DUSP3 (human) phosphatase inhibition. recombinant VHR phosphatase, pNPP absorbance. inhibition, % at 13.3 µM. 290,000 tested, 0.52% active. P51452; in the data active = inhibition above about 50%
Target sequence (P51452 whole entry, looked up): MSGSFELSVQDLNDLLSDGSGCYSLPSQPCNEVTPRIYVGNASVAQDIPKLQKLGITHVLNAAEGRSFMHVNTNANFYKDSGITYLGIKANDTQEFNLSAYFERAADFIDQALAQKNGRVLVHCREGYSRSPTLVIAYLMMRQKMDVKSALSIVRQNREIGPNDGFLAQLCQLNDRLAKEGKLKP
PrPC TRFRET: reduces human prion protein on the cell surface; P04156; cell surface PrPC, TR-FRET read-out; inhibition, % at 13.8 µM; 370,000 tested, 0.43% active; AID 720596; in the data active = inhibition above about 24%
CCHF vOTU inh-2: confirmation of CCHF virus vOTU protease inhibitors; Recombinant CCHFV vOTU, Pep-AMC fluorescence; shares compounds with CCHF vOTU inh-1; inhibition, % at 11.5 µM; 1,900 tested, 17% active
Numbers stand for hits; - = inactive; . = no result given. Sampled rows, rich in hits. Any-hit rate of the full collection: about 1.8%. Cut-off read from the data, not from the text of the source, unless noted: active = inhibition above about 30%; inactive = the rest.

SMILES | Vc quorum ag | MazEF act | Yp Topo-I inh | CCHF vOTU inh-1 | DUSP3 inh | PrPC TRFRET | CCHF vOTU inh-2
CCCc1c(C)nc2ccccc2c1SCCC#N | - | - | - | - | - | - | .
O=C(CCCC(=O)NC1CCCC1)NC1CCCC1 | - | - | - | 31 | - | - | -
CC(C)c1ccc(NC2CCCN(C(=O)c3ccc(N4CCOCC4)cc3)C2)cc1 (centres undefined) | - | - | - | - | - | - | .
Cc1cc(C(=O)N2CCC2(C)C(=O)NS(=O)(=O)c2cccc(Cl)c2)nn1C (centres undefined) | - | . | - | - | . | - | .
O=C(NCc1ccc(F)cc1)Nc1nnc([C@@H]2C[C@H](O)[C@@H](CO)O2)s1 | - | . | - | 34 | . | - | -
COc1ccc(-c2nc(CN3CCC(C(=O)N4CCOCC4)CC3)c(C)o2)cc1OC | - | - | - | - | - | - | .
COc1ccc(C)cc1N(C(=O)c1ccc(C#N)cc1)C1=NC(C)(C)CS1 | - | - | - | - | - | - | .
c1ccc2c(c1)NCC1CCCN21 (centres undefined) | - | - | - | 37 | - | - | -
CCC(=O)N(C1=C(NC(C)C)C(=O)c2ccccc2C1=O)C(C)C | - | - | - | 47 | - | - | 31
CC(=O)N(C)c1ccc(N=Cc2cc3c(cc2[N+](=O)[O-])OCO3)cc1 | - | - | - | 34 | . | - | 31
Cc1ccc([C@@H]2CC=C(C(=O)O)[C@H](c3ccc(Cl)cc3)N2S(=O)(=O)c2ccccc2C)cc1 | - | - | - | 33 | . | - | -
COc1ccc(CCNC(=O)c2cc(-c3ccccn3)nc3ccccc23)cc1 | - | - | - | - | . | - | .
CC1Cc2ccccc2N1C(=O)COC(=O)c1ccc([N+](=O)[O-])o1 (centres undefined) | - | - | - | 39 | . | - | -
CCCNC(=O)C(Cc1cccc(Cl)c1)NC(=O)c1ccccc1 (centres undefined) | - | - | - | - | . | - | .
COc1ccc(C(=O)Nc2ccc(S(=O)(=O)N3CCCCC3)cc2)cc1OC | - | - | - | - | - | - | .
N#CCC[C@H]1CC[C@]2(CCCN(C(=O)c3ccc4ccccc4n3)C2)O1 | . | . | . | - | . | - | .
Cc1[nH]c(=O)c(C#N)c(C)c1Cc1ccc(Cl)cc1Cl | - | - | - | - | - | - | .
Cc1ccc([C@@H]2CC(=O)[C@@H]3CN(S(=O)(=O)c4ccc(C)cc4)[C@H](c4ccc(Cl)cc4)C[C@@H]3N2S(=O)(=O)c2ccc(Cl)cc2)cc1 | - | - | - | 31 | . | - | -
Cc1[nH][nH]c(=O)c1C(c1c(C)[nH][nH]c1=O)c1cn(Cc2ccccc2Cl)c2ccccc12 | - | 71 | - | 66 | - | - | -
CCOP(=O)(OCC)C(Nc1cccc(C(F)(F)F)c1)c1ccc(C)cc1 (centres undefined) | - | - | - | 30 | - | - | -
COc1ccc(N2CC(C(=O)Nc3nnc(C4CCCCC4)s3)CC2=O)cc1 (centres undefined) | - | - | - | 30 | - | - | -
COc1cccc(NC(=O)c2cccnc2)c1 | - | - | - | - | - | - | .
Cn1nc(N)c2c(-c3ccc(Cl)cc3)c(C#N)c(N)nc21 | - | - | - | - | - | - | .
C=CCn1c(COc2ccc(C)cc2)nnc1SCC(=O)c1ccc(-c2ccccc2)cc1 | . | . | . | 30 | . | - | -
OC[C@@H]1CN(Cc2ccc(-c3ccccc3)cc2)C[C@H](n2cnc3c(NCc4ccc(F)cc4)ncnc32)O1 | - | . | - | - | . | - | .
SMILES | Vc quorum ag | MazEF act | Yp Topo-I inh | CCHF vOTU inh-1 | DUSP3 inh | PrPC TRFRET | CCHF vOTU inh-2
OCCNc1nc(Nc2ccc(Br)cc2)nc2ccccc12 | . | - | . | - | - | - | .
Cc1nc2c(OCc3ccc(C(F)(F)F)cc3)cccn2c1N(C)C(=O)CCC1CCCC1 | - | . | - | 33 | . | - | -
Oc1ccc(NCc2ccccc2OCc2ccccc2F)cc1 | - | - | - | - | - | - | .
O=C(N=C1SC2CS(=O)(=O)CC2N1c1ccc(Br)cc1Cl)C1CC1 (centres undefined) | - | - | - | 34 | - | - | -
CNc1nc(NCc2ccccc2)c2ccccc2n1 | - | - | - | - | - | - | .
O=c1cc(C(F)(F)F)nc(SCc2cccc3ccccc23)[nH]1 | - | - | - | 31 | - | - | -
COC(=O)c1nnn(CC(=O)NC(=O)Nc2c(C)cccc2C)c1C(=O)OC | - | - | - | - | - | - | .
CCc1ccc([C@H]2[C@@H]3C(=O)C[C@@H]4C(=O)N(C)C(=O)[C@@H]4[C@@H]3CN2S(=O)(=O)c2ccc(C)cc2)cc1 | . | . | . | 30 | . | - | -
Cc1c(C(=O)N/N=C/c2ccc(-c3ccccc3[N+](=O)[O-])o2)sc(N)c1C#N | - | - | - | 42 | - | - | -
COC(=O)c1ccccc1NC(=O)COC(=O)C1CCCCC1 | - | - | - | 32 | - | - | -
O=C(Nc1ccncc1)Nc1cccc(F)c1 | - | - | - | - | - | - | .
O=C(CCC(=O)Nc1ccc(Cl)cc1Cl)N/N=C/c1ccc([N+](=O)[O-])o1 | - | - | - | 39 | - | - | -
COC(=O)[C@]12C[C@H](CC(=O)NCCC(C)C)C(=O)N(Cc3ccc(Cl)cc3Cl)C1=C[C@H](C(C)(C)C)O[C@@H]2C | . | . | . | 31 | . | - | -
COCCNC(=S)N/N=C/c1ccc(-c2ccc([N+](=O)[O-])cc2)o1 | - | - | - | - | - | - | .
COC(=O)C[C@H]1CC[C@H]2[C@H](COc3ccc(NC(=O)Cc4cccs4)cc3C(=O)N2C)O1 | . | . | . | - | . | - | .
CCOC(=O)c1cnc2cc(-c3ccc(C)cc3)nn2c1C | - | - | - | 30 | . | - | -
CCOC(=O)[C@]12CCCC=C1N(Cc1ccc(Cl)cc1Cl)C(=O)[C@H](CC(=O)NCCc1ccccc1OC)C2 | . | . | . | 30 | . | - | -
CC(=O)/C(=N\Nc1ccccc1)Sc1cccc2cccnc12 | - | - | - | - | - | - | .
CCCCN1/C(=C/c2ccc3ccccc3[n+]2CC)Sc2ccccc21 | - | - | - | . | - | . | .
CCOC(=O)N(C)c1c(CC)nc2c(OCCC3CCCCC3)cccn12 | - | . | - | 30 | . | - | -
CSc1nc(N)nc(-c2cccs2)c1C#N | - | - | - | - | - | - | .
Cc1ccc(-n2c(SCC(=O)c3ccc(O)c(O)c3)nnc2-c2ccccc2)cc1 | . | . | . | - | . | - | .
O[C@H](COc1ccccc1)CN1CCC(C(O)(c2ccccc2)c2ccccc2)CC1 | . | . | . | - | . | - | .
Cc1cc(C)c2nc(N3C(=O)C(O)=C(C(=O)c4ccco4)C3c3cccc(O)c3)sc2c1 (centres undefined) | - | - | - | 36 | . | - | -
